IL1B secr inh = inhibitors of inflammasome signaling (IL-1 beta secretion). THP-1 LPS/ATP IL-1B secretion, AlphaLISA, 16 h; stronger effect = lower value. activity change, % at 57.5 µM. 4.7% of 360,000 active. AID 743279; in the data active = activity change below about -50%; inconclusive = mostly about -30% to -49%
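Secreted IL-1B measured by AlphaLISA bead assay after 16 h compound exposure of THP-1 cells; compounds (final up to 57.5 uM) added 1 h before LPS (250 ng/mL) and ATP (1.25 mM) stimulation; lower signal means less secretion.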
DT40 TDP1 CPT = growth inhibition of DT40 Tdp1-/-;hTDP1 cells with camptothecin (screen for TDP1 inhibitors); chicken DT40 Tdp1-/-;hTDP1 cells + 20 nM CPT, ATP luminescence, 48 h; Potency, µM (series often up to 46.2 µM), without a hit: at the highest dose activity change, negative = growth inhibition, most hits filed as inhibitors; 12% of 420,000 active; AID 686979; note: potency is the fitted concentration of half-maximal effect; nearly all actives have a fitted effect of over 55% in size
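Cell growth measured by CellTiter-Glo luminescence after a minimum 48 h, 37 C compound exposure with 20 nM CPT in Tdp1-knockout DT40 cells stably expressing hTDP1, seeded 400/well; qHTS titration format.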
uPA generation = blocks generation of uPA at the cell surface; cell surface uPA generation assay, qHTS; Potency, µM (highest dose often 38.3 µM), for inactives: top-dose activity change, negative = inhibition, hits mostly inhibitors; 0.31% of 330,000 active; AID 540303; active = well fitted inhibition curve with a large enough effect; inconclusive = small, poorly fitted or top-dose-only effect; inactive = no such curve, though single readings can be large or run the other way; tested in mouse RAW 264.7 cells; note: potency is the fitted concentration of half-maximal effect; nearly all actives have a fitted effect of over 55% in size
HT1080-NT tox = kills 2HG-producing HT-1080-NT fibrosarcoma cells. HT-1080-NT fibrosarcoma viability, CellTiter-Glo ATP luminescence, 48 h. Potency, µM (series often up to 46.1 µM), inactives show at the top dose activity, negative = less viability, most hits filed as cytotoxic. 1.6% of 360,000 active. AID 686970;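 note: NT is the 2HG producing partner of a matched IDH1 knockdown line; potency is the fitted concentration of half-maximal effect; 0% = DMSO-treated cells and -100% = media-only wells without cells; nearly all actives have a fitted effect of over 55% in size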
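Viability by CellTiter-Glo luminescence after 48 h compound exposure at 37C of HT-1080-NT cells (750/well, RPMI, 5% FBS). % activity scaled between DMSO wells and medium-only wells, then curve-fitted and categorized by curve class.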
HT1080 IDH1KD tx = kills HT-1080 cells with IDH1 knockdown; AID 686971; 2% of 360,000 active; Potency, µM (series often up to 46.1 µM), inactives show at the top dose activity, negative = toxicity, actives largely listed as cytotoxic; HT-1080 IDH1 knockdown viability, ATP luminescence, 48 h;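 note: potency is the fitted concentration of half-maximal effect; 0% = DMSO wells and -100% = cell-free medium wells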
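Cytotoxicity counter-line: IDH1KD HT-1080, 48 h, CellTiter-Glo. Curves classed by r2, magnitude and activity.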
TDP1 cell noCPT = qHTS for Inhibitors of human tyrosyl-DNA phosphodiesterase 1 (TDP1): qHTS in cells in absence of CPT | DT40 Tdp1-/- hTDP1 cells, no CPT, ATP luminescence, 48 h | Potency, µM (series often up to 46.2 µM), for the others: at the highest dose activity change, negative = growth inhibition, actives largely listed as inhibitors | 15% of 420,000 active; note: potency is the fitted concentration of half-maximal effect; nearly all actives have a fitted effect of over 55% in size
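Growth of hTDP1-complemented DT40 Tdp1-knockout cells is measured by ATP luminescence after at least 48 hr compound exposure at 37 °C, with DMSO substituting for the 20 nM CPT used in the parallel screen.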
* = called active by the depositor; ? = inconclusive; . = no result shown. Hits are enriched below; roughly 19% of the tested compounds scored in any of these assays. Unless noted, calls come from the whole dose curve; as a rule, active = well fitted curve in the direction sought with a large enough effect; inconclusive = small, poorly fitted or top-dose-only effect, or another doubt; inactive = no such curve, though single readings can be large; an effect the other way counts as inactive or inconclusive. Unless noted, % is set by controls: 0 for no effect and ±100 for the full control effect.

SMILES	IL1B secr inh	DT40 TDP1 CPT	uPA generation	HT1080-NT tox	HT1080 IDH1KD tx	TDP1 cell noCPT
CC1CC(C)CN(C(=O)CSc2nnc(-c3ccc(Cl)cc3)o2)C1 (stereo not given)	-16.7	?	3.2%	5.3%	-5.6%	18.4µM*
CC(O)[C@H]1CN=C(N)N1CCc1cc(C(F)(F)F)cc(C(F)(F)F)c1 (stereo not given in full)	-5.4	-5.1%	11.6%	-2.7%	1.5%	-16.1%
CC(=O)N1c2ccc(S(=O)(=O)NCC3CCC(C(=O)Nc4ccccc4C)CC3)cc2CC1C (stereo not given)	.	25.9µM*	.	.	.	20.6µM*
Cc1cc(F)ccc1S(=O)(=O)N1CCCOC1CNC(=O)C(=O)NC1CCCCC1 (stereo not given)	-17.3	-10.7%	13.7%	-2.8%	-2.2%	-13.1%
O=C(CCC(=O)N1CCOc2ccc(Cl)cc21)NCCCN1CCN(c2ccccc2F)CC1	-17.1	20.6µM*	-12.7%	?	?	18.4µM*
Cc1cccc(C(=O)N2CCc3cc(CNS(=O)(=O)c4cccs4)ccc32)c1	.	23.1µM*	.	.	.	20.6µM*
CCCN1CCC(=O)NC1=S	8.7	-14.6%	6.0%	2.8%	0.0%	6.5%
CCn1cc(C(=O)NCC(OC)OC)c(=O)c2cc(S(=O)(=O)N3CCCC3)ccc21	2.1	-22.6%	-2.5%	-14.8%	-4.5%	9.1%
O=C(Cc1ccccc1)NCC(=O)Nc1cccc(Cl)c1	9.3	-2.9%	0.4%	-16.8%	-2.6%	3.2%
CN1CCN(CCCN2c3ccccc3Sc3ccc(S(=O)(=O)N(C)C)cc32)CC1	-105.6*	16.4µM*	14.9%	18.4µM*	11.6µM*	23.1µM*
C[C@@]12C(=O)Nc3ccc(Br)cc3C(=O)N1[C@H]1c3ccccc3OC[C@@H]1[C@@H]2c1ccccc1	-23.9	?	?	-2.9%	-12.5%	?
C/C(=N\NC(=O)c1nnn(-c2nonc2N)c1-c1ccccc1)c1ccco1	-9.2	-4.4%	8.0%	-3.9%	-1.5%	-4.4%
COc1ccc(NC(=O)C[C@H]2C(=O)N(Cc3cccnc3)C[C@@H]2Cc2ccccc2)cc1	-10.5	-17.7%	.	-0.9%	0.6%	-21.8%
CC1CCN(S(=O)(=O)N2CCC(C(=O)NC(C)c3ccccc3)CC2)CC1 (stereo not given)	12.1	10.3µM*	.	0.7%	-3.5%	?
CC(C)NC(=O)C1(C)CCN1Cc1ccc(Cl)cc1 (stereo not given)	9.0	?	.	26.5%	19.5%	?
Cc1nn2c(-c3ccco3)ccnc2c1-c1ccc(Cl)cc1	.	-5.4%	.	.	.	?
COc1ccc(Cl)cc1S(=O)(=O)NCc1ccc2c(c1)CCN2C(=O)c1cccc(C)c1	.	3.26µM*	.	.	.	4.61µM*
COc1cc(OC)c(C=NNC(=S)NC23CC4CC(CC(C4)C2)C3)c(OC)c1	11.9	6.51µM*	1.0%	-5.9%	-0.3%	6.51µM*
O=C(NC(=S)Nc1nc2ccccc2s1)c1cccs1	21.3	16.4µM*	0.3%	-1.0%	-0.8%	18.4µM*
CC(C)(C)S(=O)(=O)c1nc2ccccc2s1	?	1.3%	-3.1%	-4.7%	-5.3%	-11.3%
O=C1[C@@H]2Cc3c([nH]c4ccccc34)C(c3ccc([N+](=O)[O-])cc3)N2C(=O)CN1C1CC1 (stereo not given in full)	-20.9	2.59µM*	?	?	-24.0%	4.61µM*
COc1ccc2c(=O)c(C(=O)NCCc3ccccc3)c[nH]c2c1	13.5	16.4µM*	11.2%	3.6%	0.8%	?
COc1ccccc1CN1CCCC2(CCN(C(C)=O)CC2)C1	.	12.8%	.	.	.	4.4%
Oc1ccc(C[C@@H](CN2CCCC2CN2C(=S)NC[C@@H]2Cc2ccccc2)N2C[C@H](Cc3ccccc3)N(CC3CCCCCC3)C2=S)cc1 (stereo not given in full)	-7.5	?	.	-3.5%	-14.6%	?
CC1CCN(C(=O)CSc2nnc(-c3cccnc3)n2C2CCCCC2)CC1	-0.3	-18.9%	.	15.3%	5.2%	-25.3%
CC(C)CN(C(=O)CSc1nnc2ccccn12)C1CCS(=O)(=O)C1 (stereo not given)	0.8	-8.5%	-6.3%	-1.8%	9.5%	3.8%
Nc1ccccc1Sc1c[nH]c2ccccc12	23.5	-18.2%	-26.1%	0.0%	-10.5%	-27.6%

Screening data deposited in PubChem BioAssay by National Center for Advancing Translational Sciences (NCATS).
